From PubChem BioAssay
Cycloheximide cs = counter-screen for Shiga toxin inhibitors: cycloheximide protein synthesis inhibition | cell reporter, cycloheximide protein synthesis inhibition counterscreen | max response, % | actives 12% (n = 300,000); in the data active means max response mostly above about 13%, no sharp cut-off; inactive means mostly below about 14%; further: read at 38.3 µM for the half of the compounds with a filed dose
LmPK inh = LmPK (Leishmania mexicana) enzyme inhibition | actives 0.37% (n = 290,000) | Potency, µM (highest dose often 57.5 µM), hits mostly inhibitors | purified LmPK, Kinase-Glo ATP luminescence, 1 h | Q27686 | AID 1721
Target sequence (Q27686 whole entry, looked up): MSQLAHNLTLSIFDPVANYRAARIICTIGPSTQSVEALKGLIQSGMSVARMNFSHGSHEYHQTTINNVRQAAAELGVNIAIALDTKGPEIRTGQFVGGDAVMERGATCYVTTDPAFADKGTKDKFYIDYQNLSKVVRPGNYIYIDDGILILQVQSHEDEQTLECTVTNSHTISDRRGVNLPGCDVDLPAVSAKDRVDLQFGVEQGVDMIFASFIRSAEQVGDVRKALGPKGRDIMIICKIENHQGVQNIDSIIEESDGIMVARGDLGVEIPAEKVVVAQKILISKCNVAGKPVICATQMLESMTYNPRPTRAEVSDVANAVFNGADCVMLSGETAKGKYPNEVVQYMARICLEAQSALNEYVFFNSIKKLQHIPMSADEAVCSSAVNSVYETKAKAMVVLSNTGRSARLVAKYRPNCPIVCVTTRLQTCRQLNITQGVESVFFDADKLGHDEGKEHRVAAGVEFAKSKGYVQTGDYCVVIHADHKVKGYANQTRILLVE
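ATP generated from ADP (0.1 mM) and PEP (0.5 mM) by 0.1 nM LmPK over 1 h at room temperature (pH 7.2 imidazole buffer) was detected by coupled luciferase luminescence. Values were normalized to uninhibited and no-enzyme wells.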
Pf growth 48h = P. falciparum growth inhibition at 48 hours (one generation); P. falciparum luciferase growth in erythrocytes, 48 h; actives 5.9% (n = 310,000); AID 504832; Potency, µM (highest dose often 28.7 µM), most hits filed as inhibitors
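Parasite viability was followed by luminescence of a genomically integrated firefly luciferase. Cultures held 0.1% parasitemia at 2% hematocrit (final), incubated under 5% CO2 at 37 C.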
Pf growth 96h = P. falciparum growth inhibition at 96 hour, primary screen for plastid delayed-death inhibitors; actives 6.9% (n = 320,000); P. falciparum luciferase reporter growth, 96 h; AID 504834; Potency, µM (titrated, usually from 28.7 µM), most hits filed as inhibitors
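Delayed-death screen, second-generation endpoint: infected erythrocytes, 2% hematocrit, 0.05% parasitemia final; 96 hours at 37 C, 5% CO2; luciferase detection reagent; luminescence decrease equals reduced growth.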
Shiga toxin inh = inhibitors of Shiga toxin in Vero cells; actives 9.2% (n = 290,000); Vero cells, Shiga toxin protein synthesis inhibition reporter; inhibition, % at 38.7 µM; AID 2315; in the data active means inhibition mostly above about 28%, no sharp cut-off; inactive means mostly below about 43%
Numbers stand for hits; . = inactive; ? = inconclusive; / = no result shown; [ ] = remark or other dose. A selection: hits, their analogues and other compounds. The true share with any hit is near 22%. Unless noted, the call rests on the fitted dose curve; in most records, active means well fitted inhibition curve with a large enough effect; inconclusive means small, poorly fitted or top-dose-only effect, or another doubt; inactive means no such curve, though single readings can be large or run the other way.

SMILES	Cycloheximide cs	LmPK inh	Pf growth 48h	Pf growth 96h	Shiga toxin inh
Clc1ccc(/C=N/Nc2ncnc3ccccc23)cc1Cl	26	.	.	?	90
CCO[C@@H]1OC(C(=O)NCc2ccccc2)=C[C@H](c2csc3ccccc23)[C@H]1CCCO	.	.	?	10µM	.
Cc1ccc(N2CCN(C(=O)c3cc(-c4ccc(F)cc4)[nH]c3C)CC2C)cc1 (centres undefined)	.	.	?	?	.
O=C(Nc1cccc(Cl)c1)N1CCN(c2ncccn2)CC1	13.8	.	.	.	.
CCN(CC(=O)Nc1ccc2c(c1)OCCO2)C(=O)CC(NC(C)=O)c1ccccc1 (centres undefined)	/	/	.	.	/
COc1ccccc1C1=Nn2c(nnc2-c2ccccc2O)SC1	.	/	/	/	.
Cc1ccc(C(O)Cn2cc([N+](=O)[O-])nc2C)cc1 (centres undefined)	.	.	2.6µM	.	.
COc1cc(/C=N\NC(=O)c2ccc(-c3ccccc3)cc2)cc(OC)c1OC(C)=O	.	.	?	?	.
Cc1ccc(NC(=O)COC(=O)c2ccccc2F)cc1S(=O)(=O)N1CCCCC1	/	/	.	.	/
COc1cc(C2C(C#N)=C(N)N(c3ccc(F)cc3)C3=C2S(=O)(=O)CC3)ccc1O (centres undefined)	.	.	.	.	.
O=C(Nc1ccc(Oc2ccc(C(=O)O)c(C(=O)O)c2)cc1)c1cccs1	.	.	.	2.08µM	.
CCOc1ccccc1NC(=O)CSc1nnc(CNC(=O)c2c(F)cccc2Cl)o1	.	.	.	.	.
O=C(NC1CCCC1)c1cc2c(=O)n3ccccc3nc2s1	/	/	.	.	/
CC(C)CNC(=O)c1ccc(NC(=O)c2cccs2)cc1	26.8	.	.	.	62.2
O=C(Cn1c(C(F)(F)F)nc2ccccc21)N=Nc1c(O)[nH]c2ccc(Br)cc12	.	.	.	.	.
CCC(CC)NC(=O)c1cccc([N+](=O)[O-])c1C	.	.	.	1.3µM	.
CCCCn1c(N)c(N(CC(C)C)C(=O)c2cc(-c3ccc(OC)c(OC)c3)nc3ccccc23)c(=O)[nH]c1=O	/	/	1.3µM	?	/
CCOC(=O)Cc1csc(NC(=O)c2ccc(S(=O)(=O)N3CCOCC3)cc2)n1	.	.	.	.	.
CCOC(=O)N/N=C/c1cn(CCCOc2ccccc2)c2ccccc12	46	.	.	.	66
CCCCn1c(N)c(N(CCC(C)C)C(=O)c2cc(-c3ccco3)nc3ccccc23)c(=O)[nH]c1=O	.	.	?	.	.
CCNc1nc(NCC)nc(N(C#N)CCOc2ccccc2)n1	.	.	?	5.2µM	.
NNC(=O)c1ccc(Cn2cc(Br)cn2)o1	27.2	.	.	.	61.0
CCc1ccc(C(C(=O)NC(C)(C)CC)N(Cc2ccco2)C(=O)Cn2nnc3ccccc32)cc1 (centres undefined)	.	.	12µM	.	.
O=C(Nc1cccc2ccccc12)c1ccc([N+](=O)[O-])s1	.	.	12µM	5.2µM	.
C=CCNC(=O)c1c(N)n(CCN2CCOCC2)c2nc3ccccc3nc12	.	.	.	.	.
SMILES	Cycloheximide cs	LmPK inh	Pf growth 48h	Pf growth 96h	Shiga toxin inh
O=C(COC(=O)CC1CCCC1)Nc1ccc(Cl)cc1	/	/	.	.	/
O=C(Cn1ccc(NC(=O)OCc2ccccc2)nc1=O)NCCCn1ccnc1	/	/	.	.	/
COc1ccc(Cc2nc(C(=O)Nc3ccccc3)cs2)cc1	38.8	.	/	.	51.6
CN(C)S(=O)(=O)N1CCC(Oc2cccc(C(=O)NCCC3=CCCCC3)c2)CC1	24	.	?	.	63
OCC#CCSc1nnc(-c2ccccc2Br)o1	27	.	.	?	.
CCN(CC)CCN1C(=O)C2C(C(=O)Nc3cc(C)cc(C)c3)C3C=CC2(O3)C1C(=O)NC1CCCCC1 (centres undefined)	.	.	.	.	.
Cc1nn(C)c(Sc2ccccn2)c1[N+](=O)[O-]	.	.	.	?	.
CCOc1ccc(NC(=O)CCc2c(C)nn(-c3ccc(N4CCCCC4)nn3)c2C)cc1	27	.	.	.	45
Cc1ccc(S(=O)(=O)Nc2cccc3ccc[n+](C)c23)cc1	.	/	/	/	.
COc1cc(OC)cc(C(=O)Nc2ccc(S(=O)(=O)N3CCOCC3)cc2)c1	.	.	?	.	.
O=C(CSCCO)Nc1ccccc1	.	.	.	.	.
COc1ccc(C(=O)N2CCCC(CCC(=O)NCc3ccc(F)c(F)c3)C2)o1 (centres undefined)	26	.	.	.	94
Cc1cccc2sc(N(CCCN(C)C)C(=O)c3nc4ccccc4s3)nc12	.	.	.	.	.
Cc1ccc(S(=O)(=O)Oc2cccc(/C=N/n3cnnc3)c2)cc1	.	.	.	.	.
COc1ccc(C/C(N)=N/OC(=O)c2ccc(Cl)cc2)cc1	21	.	?	.	55
COC(=O)c1ccccc1NC(=O)COc1ccccc1[N+](=O)[O-]	.	.	.	.	.
CCN(CC(=O)Nc1ccc(NC(C)=O)cc1)C(=O)c1ccccc1SCC(=O)N1CCCC1	/	/	.	.	/
COc1ccc(C)cc1Nc1n[n+](C)c(-c2ccc(O)cc2O)s1	.	.	?	?	.
CCC1CCCCN1C(=O)COC(=O)c1cc2ccccc2cc1O (centres undefined)	50.2	.	/	.	79.5
OC[C@H]1OC(O)C[C@@H](O)[C@@H]1O (some centres undefined)	/	/	.	.	/
CC[N+](CC)(CC#Cc1ccccc1)CC#Cc1ccccc1	.	.	1.47µM	?	.
O=C(Nc1ccccn1)c1cccs1	52	?	.	.	76
O=C(c1ccccc1)N1CCN(S(=O)(=O)c2ccccc2)CC1	.	.	?	.	.
Cc1cc(C)c2c(C)c(C(=O)NCc3ccncc3)oc2c1	.	.	?	.	.
CCCC(=O)N(Cc1cc(=O)[nH]c2ccccc12)c1ccccc1OC	.	.	7.38µM	11.7µM	.
SMILES	Cycloheximide cs	LmPK inh	Pf growth 48h	Pf growth 96h	Shiga toxin inh
COc1cc(NC(=O)c2oc3ccccc3c2C)ccc1NC(=O)c1ccco1	29	.	.	.	63
O=C(NNC1CC(=O)N(c2ccc(Cl)cc2)C1=O)c1ccco1 (centres undefined)	.	.	.	.	.
O=C(Nc1nnc(-c2ccccc2)o1)Nc1ccccc1Cl	15.4	.	.	?	.
NS(=O)(=O)c1ccc(NC(=O)/C=C/c2cccs2)cc1	11	.	.	.	.
COCCNC(=O)c1noc2c1CCc1cc(OC)ccc1-2	35	.	.	?	.
Nc1cccc(-c2nc3ccccc3s2)c1	31	14µM	/	.	69
COc1cc2c(cc1NC(=O)CSc1nc3ccccc3[nH]1)oc1ccccc12	.	.	?	?	.
CN(C)CCCNC(=O)c1cc(Br)ccc1Cl	.	.	/	9.3µM	.
c1ccc(-c2nc3ccccc3c3nc4ccccc4n23)cc1	.	.	.	.	.
Cc1ccc2cc(NC(=O)CC(CC(=O)O)c3ccccc3)ccc2n1 (centres undefined)	.	.	.	.	.
Cc1ccccc1NC(=O)CSCc1nc(N)nc(Nc2ccccc2C)n1	16	.	.	.	.
O=C1CCCN=C(Nc2ccc(F)c(Cl)c2)S1	.	.	.	.	54
